# A selection: hits, their analogues and other compounds. The true share with any hit is near 10%.
# BAZ2B inh = qHTS Assay for Inhibitors of BAZ2B; Bromodomain adjacent to zinc finger domain protein 2B (Homo sapiens), Q9UIF8; Potency, µM (highest dose often 114 µM), for the others: top-dose activity change, negative = inhibition, hits mostly inhibitors; AID 504333, 2011; hit rate 4.4% among 360,000; AlphaScreen BAZ2B-H3K14Ac peptide displacement; also: % is scaled to controls: 0 for no effect and ±100 for the full control effect; nearly all actives have a fitted effect of over 60% in size
#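 BAZ2B (50 nM) with biotin-H3(5-23)K14Ac peptide (50 nM) in PBS pH 7.4, 0.01% Tween-20, preformed 30 min, then compound 30 min at room temperature; top concentration 110uM. AlphaScreen streptavidin donor/nickel chelate acceptor beads (10 ug/mL final), 20 min dark, signal read.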
# G9a block = qHTS Assay for Inhibitors of Histone Lysine Methyltransferase G9a. Histone-lysine N-methyltransferase EHMT2 (Homo sapiens), Q96KQ7. G9a H3K9 monomethylation, AlphaScreen, 2 h. Potency, µM (titrated, usually from 102 µM), for inactives: at the top dose activity, negative = inhibition, actives largely listed as inhibitors. hit rate 8.8% among 350,000. AID 504332, 2011; also: % is scaled to controls: 0 for no effect and ±100 for the full control effect; nearly all actives have a fitted effect of over 75% in size
#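 AlphaScreen detection with an anti-monomethyl H3K9 antibody quantified product after a 2 h room-temperature reaction containing 500 nM biotinylated H3K9 peptide, 20 µM SAM and 20 nM enzyme, which had been preincubated 15 min with compound.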
# GLS inhibitor = qHTS for Inhibitors of Glutaminase (GLS); GLS enzymatic activity, qHTS titration; Potency, µM (series often up to 45.5 µM), inactives show at the top dose activity change, negative = inhibition, actives largely listed as inhibitors; hit rate 0.21% among 410,000; AID 624170, 2012; also: % is scaled to controls: 0 for no effect and ±100 for the full control effect
#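 Enzyme dispensed in phosphate buffer (45 mM, pH 8.2, 0.02% Tween-20), compounds pinned in, then 1 mM L-glutamine solution and the glutamate oxidase–HRP–Amplex Red mix added; fluorescence read immediately and again after 30 min at room temperature.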
# HP1b chromo inh = HTS for Inhibitors of HP1-beta Chromodomain Interactions with Methylated Histone Tails; Potency, µM (titrated, usually from 114 µM), for inactives: top-dose activity change, negative = inhibition, hits mostly inhibitors; hit rate 0.56% among 390,000; AlphaScreen HP1-beta / biotin-H3K9me3 peptide binding; also: nearly all actives have a fitted effect of over 70% in size
#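 HP1-beta protein (50 nM final) preincubated 30 min at room temperature with biotinylated H3(1-18)K9me3 peptide (50 nM) in PBS pH 7.4, 0.01% Tween-20, then compound added for 30 min. AlphaScreen streptavidin donor/nickel chelate acceptor beads (10 ug/mL final), 30 min dark, luminescence read.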
# L3MBTL1 block = qHTS Assay for the Inhibitors of L3MBTL1. AlphaScreen L3MBTL1–H3K9me1 peptide binding. AID 485360, 2010. hit rate 0.66% among 230,000. Lethal(3)malignant brain tumor-like protein 1 (Homo sapiens), Q9Y468. Potency, µM (top dose mostly 57.1 µM), without a hit: top-dose activity, negative = inhibition, most hits filed as inhibitors; also: % is scaled to controls: 0 for no effect and ±100 for the full control effect; nearly all actives have a fitted effect of over 60% in size
#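 AlphaScreen assay: L3MBTL1 (50 nM final) was preincubated 30 min at room temperature with biotinylated H3(1-15)K9me1 peptide (75 nM final), then 30 min with library compounds; streptavidin donor and nickel chelate acceptor beads (10 ug/mL final) added, 30 min dark.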
# JMJD2A Tudor = qHTS Assay for Inhibitors of JMJD2A-Tudor Domain | Lysine-specific demethylase 4A (Homo sapiens), O75164 | AlphaScreen JMJD2A-Tudor / H3K4me3 peptide binding | Potency, µM (top dose mostly 114 µM), for inactives: at the top dose activity change, negative = inhibition, actives largely listed as inhibitors | hit rate 4.4% among 390,000 | AID 504339, 2011; also: % is scaled to controls: 0 for no effect and ±100 for the full control effect; nearly all actives have a fitted effect of over 50% in size
# Target sequence (O75164 whole entry, looked up, the tested form may be a part): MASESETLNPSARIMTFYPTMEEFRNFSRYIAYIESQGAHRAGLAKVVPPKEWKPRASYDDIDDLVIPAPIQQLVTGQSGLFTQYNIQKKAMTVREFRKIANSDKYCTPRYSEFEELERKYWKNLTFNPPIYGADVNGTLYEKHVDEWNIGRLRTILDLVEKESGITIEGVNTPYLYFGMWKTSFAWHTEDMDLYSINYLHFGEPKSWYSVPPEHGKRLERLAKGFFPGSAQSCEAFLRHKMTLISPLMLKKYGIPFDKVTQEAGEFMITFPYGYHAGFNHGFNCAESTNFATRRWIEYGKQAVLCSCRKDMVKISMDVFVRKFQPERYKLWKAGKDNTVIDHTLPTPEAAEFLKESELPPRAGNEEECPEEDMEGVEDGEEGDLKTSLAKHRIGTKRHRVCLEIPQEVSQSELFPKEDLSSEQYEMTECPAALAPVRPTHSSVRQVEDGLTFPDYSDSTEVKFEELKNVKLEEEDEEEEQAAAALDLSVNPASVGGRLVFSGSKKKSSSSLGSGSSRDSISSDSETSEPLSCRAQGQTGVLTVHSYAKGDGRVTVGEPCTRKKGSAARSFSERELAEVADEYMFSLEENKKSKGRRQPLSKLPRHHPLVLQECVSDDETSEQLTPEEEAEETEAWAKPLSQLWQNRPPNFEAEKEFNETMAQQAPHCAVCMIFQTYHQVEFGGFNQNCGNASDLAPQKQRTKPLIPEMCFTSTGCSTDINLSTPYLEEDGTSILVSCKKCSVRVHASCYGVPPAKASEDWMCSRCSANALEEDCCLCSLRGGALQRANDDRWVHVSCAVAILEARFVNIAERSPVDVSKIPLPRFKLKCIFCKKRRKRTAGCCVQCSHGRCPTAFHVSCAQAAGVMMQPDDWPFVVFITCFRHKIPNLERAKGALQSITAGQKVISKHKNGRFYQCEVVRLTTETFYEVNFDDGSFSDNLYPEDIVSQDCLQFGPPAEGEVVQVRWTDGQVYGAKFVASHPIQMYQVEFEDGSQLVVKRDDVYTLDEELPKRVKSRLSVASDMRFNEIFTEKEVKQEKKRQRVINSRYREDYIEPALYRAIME
# Active calls of the source: *; ? = inconclusive; / = no result given; ! = not confirmed by another sample; [ ] = dose if it differs, or a comment. Calls follow the shape of the dose curve; as a rule, active = well fitted curve in the direction sought with a large enough effect; inconclusive = small, poorly fitted or top-dose-only effect, or another doubt; inactive = no such curve, though single readings can be large; an effect the other way counts as inactive or inconclusive. Potency is read from the fitted curve at half-maximal effect.
SMILES,BAZ2B inh,G9a block,GLS inhibitor,HP1b chromo inh,L3MBTL1 block,JMJD2A Tudor
CCOc1ccc(-c2cc(C(=O)N/N=C(\C)c3cccnc3)c3ccccc3n2)cc1,?,35µM*,2%,45%,/,-12%
CC(=O)N1CCC2(CC1)C/C(=N\NC(=S)Nc1ccccc1C)c1cc(O)ccc1O2,-31%,32µM*,26%,?,/,?
CCc1ccc(/C(C)=N/NC(=O)CNC(=O)/C=C/c2ccccc2OC)cc1,5%,19%,6%,2%,/,-9%
O=C(NCCc1ccccc1)c1ccc2c(c1)CCN2S(=O)(=O)c1ccccc1,0%,-5%[59 µM],8%,42%,/,-3%
NC(=O)C(CC(=O)O)NC(=O)[C@@H]1CCOc2c(I)cc([N+](=O)[O-])cc2C(=O)N[C@@H](CO)C(=O)N[C@@H](Cc2ccc(O)cc2)C(=O)N1 (stereo partly specified),?,22µM*,?,-12%,?,50µM*
COc1ccccc1C(=O)Nc1nnc(S(=O)(=O)N2CCCCCC2)s1,7.1µM*!,10µM*!,3%,48%,-3%,20µM*!
CCC(=O)N(Cc1cc(=O)[nH]c2ccccc12)c1ccccc1C,-11%,45µM*,0%,?,-4%,-24%
Cc1oc(-c2ccc(C(=O)NCc3ccccc3F)cc2)nc1COc1ccccc1,-20%,-5%[59 µM],19%,19%,/,7%
c1ccc(CN2CCN(CCOCCOc3cccc4ccccc34)CC2)cc1,22µM*,/,-6%,20µM*,-10%,1.8µM*
Cc1ccc(-c2cc(C(=O)NC3=NCCS3)c3cc(Br)ccc3n2)o1,14%,?,/,/,32µM*,/
O=C(NC(=S)Nc1ccc(S(=O)(=O)Nc2nccs2)cc1)c1ccccc1F,?,10µM*,-16%,?,/,?
COc1ccc(CCNC(=O)c2cccc(-n3cnc4cccnc43)c2C)cc1OC,-8%,-29%[59 µM],-6%,27%,/,-7%
Cn1c(CN2CCC(C(N)=O)CC2)c(C#N)c2ccccc21,2%,-19%[59 µM],17%,-6%,-8%,0%[57.1 µM]
CCCCSCCCNC(=O)CN1C(=O)COc2ccc(S(=O)(=O)N3CCCC3)cc21,-18%,8%[59 µM],-6%,40%,/,-3%
COc1cc(Sc2ccc(C)cc2)c(OC)cc1N,14µM*,3.5µM*,5%,28µM*,?,22µM*
COc1ccc(C(CC(=O)O)NC(=O)COc2ccccc2)cc1OC (stereo unspecified),0%,79µM*,9%,13%,8%,-7%
Cc1ccccc1-c1nc(CS(=O)CC(=O)NC2CCCCC2)c(C)o1 (stereo unspecified),-13%,?,2%,13%[57 µM],/,-16%
Cc1c(Cl)cccc1NC(=O)C(C)n1nc(C)c2c(C)n(-c3ccccc3)nc2c1=O (stereo unspecified),-16%,-7%[59 µM],-14%,8%,/,-12%
O=C(O)CCCN1C(=O)C(=O)/C(=C(/O)c2ccc(Cl)cc2)C1c1ccccc1 (stereo unspecified),-3%,?,6%,30%,7%,?
CCc1ccc(OCCn2c(CCNC(=O)C3CCCCC3)nc3ccccc32)cc1,/,/,/,23%[57 µM],/,-15%[57.1 µM]
O=C(COc1ccc(Br)cc1)N/N=C1/SCC(=O)N1Cc1ccco1,?,-44%,0%,?,-14%,16µM*
O=C(CN(C1CCCCC1)C1CCCCC1)N1CCc2ccccc2C1,45µM*,10µM*,8%,-53%,/,6.3µM*
Cc1ccc(-n2nc3c(=O)n(C(C)C(=O)NCc4ccc(OC(C)C)cc4)nc(C)c3c2C)cc1 (stereo unspecified),?,-9%[59 µM],-10%,21%,/,-13%
CC1(C)CC(=O)c2cc(C(=O)Nc3ccc(Br)cc3)c(=O)n(-c3ccc(Cl)cc3)c2C1,-3%,1%[59 µM],1%,36%,/,-7%
Cc1ccc(/C=N/NC(=O)Nc2ccccc2)o1,?,11%[59 µM],12%,23%,-8%,-15%[57.1 µM]
SMILES,BAZ2B inh,G9a block,GLS inhibitor,HP1b chromo inh,L3MBTL1 block,JMJD2A Tudor
Cc1ccc(S(=O)(=O)NNC(=O)c2cnn(-c3ccccc3)c2C(F)(F)F)cc1,-2%,30%[59 µM],25%,48%,-5%,-6%
COc1cc(CNn2cn[nH]c2=S)ccc1OCC(=O)NC(C)(C)C,-33%,18µM*,-5%,52%,-3%,?
CCOC(=O)c1cc2c(=O)n3cccc(C)c3nc2n(Cc2ccco2)c1=NC(=O)c1cccnc1,79µM*,8%[12.7 µM],-17%,15%,-10%[11.4 µM],?
CN(C)c1ccc(NS(=O)(=O)c2cc(Cl)ccc2Cl)cc1,35µM*,8.9µM*,58%,50µM*,-18%,56µM*
COc1cc(C(C)=O)ccc1Oc1cc(NN2CCCCC2)c([N+](=O)[O-])cc1[N+](=O)[O-],?,28µM*,24%,-8%,-13%,?
COc1ccc(NC(=O)CSc2nccn2-c2ccccc2)c(OC)c1,?,?,-5%,-22%,-9%,-33%
CCCCOc1cccc(C(=O)N(Cc2sccc2C)C2CCS(=O)(=O)C2)c1 (stereo unspecified),-2%,-30%[59 µM],-8%,37%,/,-12%
Cc1ccc(-c2cn3c(n2)sc2cc(C(=O)N4CCCCC4)ccc23)cc1,?,-28%[59 µM],-13%,44%,/,-15%
Cc1ccc(NC(=O)CN2CCC(Cc3ccccc3)CC2)cc1S(=O)(=O)N(C)C,40µM*,8.9µM*,1%,?,-18%,18µM*
CCOC(=O)c1ccc(-n2c(CCC(=O)O)ccc2-c2ccc(Br)cc2)cc1,50µM*,16µM*,17%,?,/,?
COc1ccc(OCc2ccc(C(=O)NN)cc2)cc1,2%,45µM*,13%,25%,/,?
COc1ccc(C(=O)Oc2ccc3oc(=O)sc3c2)cc1,3%,?,-9%,32%,/,-5%
CC(=O)NCc1nc2cccnc2n1Cc1ccccc1,4%,-3%[59 µM],-2%,29%[57 µM],/,-1%
CCOc1ccc(NC(=O)CN2CCN(Cc3ccccc3)S2(=O)=O)cc1,-10%,?,2%,14%,/,-13%
CCc1c(C)sc(NC(=O)c2cc(C(C)C)on2)c1C#N,-6%,?,17%,7%,/,-9%[11.4 µM]
Cc1ccc(S(=O)(=O)CCC(=O)Nc2cccc(C)c2)cc1,11%,-10%[59 µM],-10%,39%,-1%,-1%

# From PubChem
